assay: TOR branch reporter RPL19A-GFP response – cell-based, S. cerevisiae, third cherry pick, flow cytometry, confirmation (AID 504336);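 further: median GFP fluorescence of all gated yeast cells by flow cytometry; ratio of well median fluorescence to plate mean of DMSO wells with DMSO = 100%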; conditions: S. cerevisiae RPL19A-GFP strain, 3 h, at 10 µM, hits give low values;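 active means compounds whose GFP signal falls below 65% of the DMSO control level; inconclusive means fewer than 70 yeast cells counted in the well; inactive means the rest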

GFP response relative to DMSO, inactive:
O=C(O)CCS(=O)(=O)c1nc(-c2cccs2)cc(C(F)(F)F)n1 97%
Oc1ccc(F)c2cccnc12 101%
CCC(C)Nc1nc(N)c([N+](=O)[O-])c(Nc2ccccc2OC)n1 (configuration not stated) 105%
CC(=O)NCCOc1cccc2cccnc12 102%
CCc1c(C)nc2c(OC)cccc2c1Cl 102%
COc1ccccc1Nc1nc(NCCCN(C)C)nc(N)c1[N+](=O)[O-] 99.1%
O=C(Nc1nc(-c2ccccn2)cs1)c1ccccc1-n1cnnn1 98.8%
O=C(/C=C/Nc1cccc(O)c1)c1ccccc1 98.8%
CCN(CC)c1ncnc2ccc(Br)cc12 98%
Cc1nc2c(O)cccc2cc1CO 102%
O=C(O)c1ccc(C=NNC(=O)c2cccc3ccccc23)cc1 97.2%
CC1=NNC(=O)/C1=C\c1cn(-c2ccccc2)nc1-c1ccc(F)cc1 89.7%
Cc1ccc(Nc2cc(=O)[nH]c(=O)[nH]2)cc1C 96.5%
Cc1cccc(Nc2cc(=O)[nH]c(=O)[nH]2)c1 100%
COc1ccc(N/C=C/C(=O)c2ccc(Cl)cc2)cc1 102%
CNc1cccc2c1C(=O)c1ccccc1C2=O 102%
COC(=O)COc1c(Cl)cc(Cl)c2ccc(C)nc12 105%
CCC(C)Nc1nc(N)c([N+](=O)[O-])c(Nc2cc(OC)ccc2OC)n1 (configuration not stated) 96.5%
C/C(=C\C(=O)c1ccccc1)Nc1cccc(O)c1 98%
C[n+]1cccc2c(Br)ccc([O-])c21 101%
CSc1ccccc1OCc1cc(C(=O)N2CCN(C)C(c3ccccc3)C2)no1 (configuration not stated) 101%
Brc1ccc2ncnc(NCc3ccccc3)c2c1 102%
